This is a sample that favours compounds with a hit; in the whole collection about 3.8% have one here.
ATXN2 expr inh = reduces ATXN2 reporter expression in HEK-293 cells | HEK-293 ATXN2-luciferase reporter, luminescence, 24 h | Potency, µM (highest dose often 57 µM), without a hit: at the top dose activity change, negative = inhibition, actives largely listed as inhibitors | actives 0.72% (n = 360,000); note: % is set by controls: 0 for no effect and ±100 for the full control effect; nearly all actives have a fitted effect of over 55% in size
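qHTS (up to 57 uM final) was run with 24 h compound exposure of reporter cells at 37 °C. Each well was multiplexed: SteadyGlo luminescence measured ATXN2-luciferase expression after a fluorogenic Gly-Phe-AFC viability readout (25 uM final).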
TGFb inhibitor = inhibitors of TGF-b signaling; Potency, µM (series often up to 46.1 µM), for inactives: at the top dose activity, negative = inhibition, actives largely listed as inhibitors; actives 1.2% (n = 410,000); HepG2 CAGA-GFP TGF-b/SMAD3 reporter, GFP fluorescence, 18 h; TGF-beta stimulated, 500 pg/mL final; note: % is set by controls: 0 for no effect and ±100 for the full control effect; nearly all actives have a fitted effect of over 65% in size
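Read-out: total well GFP (ex488/em500-530) summed from mean per-cell fluorescence. Cells: HEPG2 CAGA-GFP, 1% FBS DMEM, 18 h at 37 degrees C with 500 pg/mL final TGF-beta. Unstimulated wells served as the full-inhibition control; stimulated DMSO wells = 0%.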
HT1080NT lethal = kills 2HG-producing HT-1080-NT fibrosarcoma cells; HT-1080-NT fibrosarcoma viability, CellTiter-Glo ATP luminescence, 48 h; Potency, µM (top dose mostly 46.1 µM), for inactives: top-dose activity, negative = less viability, hits mostly cytotoxic; AID 686970; actives 1.6% (n = 360,000);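 note: NT is the 2HG producing partner of a matched IDH1 knockdown line; 0% = DMSO-treated cells and -100% = media-only wells without cells; nearly all actives have a fitted effect of over 55% in size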
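Luminescent CellTiter-Glo readout after 48 hours of compound exposure at 37 degrees C defined viability of HT-1080-NT cells. Activity was normalized to DMSO wells and cell-free media wells; concentration-response curves were fitted and assigned curve classes.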
ATXN viability = reduces viability in counter-screen for ATXN expression inhibitors; S2 cells (HEK-293 line with an ATXN2-luciferase reporter) viability, CellTiter-Fluor protease fluorescence, 24 h; Potency, µM (titrated, usually from 56.7 µM), most hits filed as cytotoxic; actives 0.49% (n = 400,000); AID 651635; note: nearly all actives have a fitted effect of over 40% in size
HepG2 viability = kills HepG2 cells in TGF-b inhibitor counter-screen. actives 0.76% (n = 410,000). HepG2 CAGA-GFP viability, ATP luminescence, 18 h. Potency, µM (series often up to 46.1 µM), without a hit: top-dose activity change, negative = cytotoxicity, actives largely listed as cytotoxic
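HepG2 CAGA-GFP cells (1000/well, DMEM with 1% FBS) received compound, then TGF-beta at 500 pg/mL final, and were incubated 18 hours at 37 degrees C. Viability was read by CellTiter-Glo luminescence. Media-only wells were set as complete cell-killing and DMSO as no toxicity.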
HT1080 IDH1KD tx = HT-1080 IDH1 knockdown cell toxicity (counter line) | actives 2% (n = 360,000) | HT-1080 IDH1 knockdown viability, ATP luminescence, 48 h | Potency, µM (series often up to 46.1 µM), for the others: top-dose activity, negative = toxicity, most hits filed as cytotoxic;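 note: 0% = DMSO wells and -100% = cell-free medium wells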
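After a 2 h attachment period, IDH1KD HT-1080 cells took pin-transferred compound for 48 h at 37 °C; ATP-based luminescence after 10 min room-temperature reagent incubation reported viability.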
* hit, by the source's call; i = inactive; ? = inconclusive; / = no result shown; [ ] = dose if it differs, or a comment. Calls come from the whole dose curve; as a rule, active = well fitted curve in the direction sought with a large enough effect; inconclusive = small, poorly fitted or top-dose-only effect, or another doubt; inactive = no such curve, though single readings can be large; an effect the other way counts as inactive or inconclusive. Potency is the fitted concentration of half-maximal effect.

SMILES	ATXN2 expr inh	TGFb inhibitor	HT1080NT lethal	ATXN viability	HepG2 viability	HT1080 IDH1KD tx
COC(=O)c1ccccc1NC(=O)c1cccc(NC(=O)c2ccc(Br)o2)c1C	4.6%	4.5%	12.6µM*	i	-8.2%	10µM*
CCCCN(C)C(=O)Cn1c(SCC(=O)Nc2ccc(C)c(C)c2)nc2ccccc21	-11.3%	0.2%	/	?	-20.7%	/
COc1ccc(NC(=O)N(C)[C@H]2C[C@H]3c4[nH]c5ccc(-c6ccc(OC)cc6)cc5c4CCN3C(=O)[C@H]2[C@H](C)O)cc1	?	?	23.1µM*	?	-41.4%	16.4µM*
Clc1ccc(-c2ccc(CNCCSc3nnnn3-c3ccccc3)o2)cc1	-24.2%	?	/	i	-56.6%	/
COc1cc2c3nnc(-c4ccc(F)cc4)c-3cn(Cc3ccc(F)cc3)c2cc1OC	?	40.3%	-6.9%	i	-110.9%	?
COc1ccc(CN2CCN(C(C)=O)CC2)cc1OC1CCN(C(=O)c2ccc3ccccc3n2)CC1	/	/	/	i	/	/
CC1(C)Cc2nc3sc4c(SCC(=O)NCc5ccco5)ncnc4c3cc2CO1	3.0%	0.0%	?	?	-2.4%	2.59µM*
CCc1ccc(OCC(=O)NCC(c2ccc(OC)cc2)N2CCOCC2)cc1 (stereo not drawn)	/	?	/	/	-5.9%	/
COc1ccc(-n2nc(C(N)=O)c3c2C(=O)N(c2ccc(N4CCCCC4=O)cc2)CC3)cc1	5.2%	/	/	/	/	/
Cc1ccc(-c2cc(C(=O)N/N=C/c3c(C)nn(-c4ccccc4)c3C)n[nH]2)s1	/	12.6µM*	1.64µM*	?	-30.8%	1.84µM*
O=C(Nc1cccc2ccccc12)OC1C=CS(=O)(=O)C1 (stereo not drawn)	?	0.8%	18.4µM*	i	2.0%	?
CN(C(=O)c1cc2c(s1)-c1ccc(Cl)cc1SC2)c1cccc(C(F)(F)F)c1	-9.5%	-8.7%	/	?	-3.2%	/
COc1cc2[nH]c(=O)n(CCCC(=O)N3CC=C(c4ccccc4)CC3)c(=O)c2cc1OC	-9.2%	?	2.2%	i	-6.4%	-0.5%
Cc1nn(-c2ccccc2)c2sc(C(=O)Nc3cccc(Br)c3)cc12	-16.8%	-13.2%	/	i	5.9%	/
COc1cccc(-c2ccc(NC(=O)C3CCCN(Cc4cnn(C)c4C)C3)cc2)c1 (stereo not drawn)	-8.6%	-3.2%	?	i	-23.5%	?
COc1ccc2c(C)cc(SCC(=O)NC3CCCC3)nc2c1	/	?	-1.3%	i	-23.4%	-0.5%
CCCOCc1ccc(O)c2ncccc12	?	?	-10.9%	i	-9.4%	?
CCOC(=O)N/N=C/c1ccc(N(CC)CC)cc1O	14.8%	-1.5%	?	i	-3.1%	9.2µM*
Cc1ccc(C(=O)N/N=C/c2cc(Br)ccc2O)cn1	2µM*	?	?	?	-33.9%	?
CC(=O)NNC(=O)c1[nH]c2ccc(Br)cc2c1-c1ccccc1	0.0%	?	?	i	-15.4%	?
Cc1cccc(/C=N/NC(=O)c2cc(C)nc3ccccc23)n1	/	31.4%	15.2%	i	-0.9%	0.0%
COc1cc2c(cc1OC)C(c1cc(-c3cc(Cl)ccc3Cl)oc1C)=NCC2	/	0.7%	/	/	-26.7%	/
CCCn1c(/C=N/Nc2nc3ccccc3[nH]2)nc2ccccc21	?	?	?	/	-19.5%	?
Nc1sc(Cc2ccccc2)cc1C(=O)c1c(-c2ccccc2)[nH]c2ccccc12	/	/	7.31µM*	/	/	4.61µM*
COc1ccccc1NC(=S)NCCc1c[nH]c2ccccc12	-0.9%	-18.5%	-22.2%	i	-11.8%	-15.7%
O=C(Nc1ccc(C(=O)N2CCCCC2)cc1)c1ccccc1	6.7%	2.1%	-10.8%	i	-40.0%	-18.3%
COc1ccc(CCNC(=O)Nc2nc(C(N)Cc3ccccc3)cs2)cc1OC (stereo not drawn)	-12.8%	16.9%	?	i	-12.9%	?
Cc1ccc(CNC(=O)c2ccc([N+](=O)[O-])o2)cc1	1.1%	-18.3%	?	?	14.1µM*	?

Screens (PubChem BioAssay)
